The source of these data is ChEMBL document CHEMBL1961873, “Compounds: GSK PKIS; Assays: Nanosyn kinase panel” (2012).

A word on the inhibition: it is the change of the read-out against control, counted positive when it falls.

Structures are written as SMILES. Several values for one entry are separate records, joined by “and”; a condition that tells them apart may be missing. Equal values may be shown once.
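Note: reported values are mean percent inhibition of ROCK1.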

This assay deals with Rho-associated protein kinase 1 (Homo sapiens) (UniProt Q13464). As to conditions: at 1 µM.
Chain of Rho-associated protein kinase 1 (Homo sapiens) (Q13464 2-1354 limits assumed): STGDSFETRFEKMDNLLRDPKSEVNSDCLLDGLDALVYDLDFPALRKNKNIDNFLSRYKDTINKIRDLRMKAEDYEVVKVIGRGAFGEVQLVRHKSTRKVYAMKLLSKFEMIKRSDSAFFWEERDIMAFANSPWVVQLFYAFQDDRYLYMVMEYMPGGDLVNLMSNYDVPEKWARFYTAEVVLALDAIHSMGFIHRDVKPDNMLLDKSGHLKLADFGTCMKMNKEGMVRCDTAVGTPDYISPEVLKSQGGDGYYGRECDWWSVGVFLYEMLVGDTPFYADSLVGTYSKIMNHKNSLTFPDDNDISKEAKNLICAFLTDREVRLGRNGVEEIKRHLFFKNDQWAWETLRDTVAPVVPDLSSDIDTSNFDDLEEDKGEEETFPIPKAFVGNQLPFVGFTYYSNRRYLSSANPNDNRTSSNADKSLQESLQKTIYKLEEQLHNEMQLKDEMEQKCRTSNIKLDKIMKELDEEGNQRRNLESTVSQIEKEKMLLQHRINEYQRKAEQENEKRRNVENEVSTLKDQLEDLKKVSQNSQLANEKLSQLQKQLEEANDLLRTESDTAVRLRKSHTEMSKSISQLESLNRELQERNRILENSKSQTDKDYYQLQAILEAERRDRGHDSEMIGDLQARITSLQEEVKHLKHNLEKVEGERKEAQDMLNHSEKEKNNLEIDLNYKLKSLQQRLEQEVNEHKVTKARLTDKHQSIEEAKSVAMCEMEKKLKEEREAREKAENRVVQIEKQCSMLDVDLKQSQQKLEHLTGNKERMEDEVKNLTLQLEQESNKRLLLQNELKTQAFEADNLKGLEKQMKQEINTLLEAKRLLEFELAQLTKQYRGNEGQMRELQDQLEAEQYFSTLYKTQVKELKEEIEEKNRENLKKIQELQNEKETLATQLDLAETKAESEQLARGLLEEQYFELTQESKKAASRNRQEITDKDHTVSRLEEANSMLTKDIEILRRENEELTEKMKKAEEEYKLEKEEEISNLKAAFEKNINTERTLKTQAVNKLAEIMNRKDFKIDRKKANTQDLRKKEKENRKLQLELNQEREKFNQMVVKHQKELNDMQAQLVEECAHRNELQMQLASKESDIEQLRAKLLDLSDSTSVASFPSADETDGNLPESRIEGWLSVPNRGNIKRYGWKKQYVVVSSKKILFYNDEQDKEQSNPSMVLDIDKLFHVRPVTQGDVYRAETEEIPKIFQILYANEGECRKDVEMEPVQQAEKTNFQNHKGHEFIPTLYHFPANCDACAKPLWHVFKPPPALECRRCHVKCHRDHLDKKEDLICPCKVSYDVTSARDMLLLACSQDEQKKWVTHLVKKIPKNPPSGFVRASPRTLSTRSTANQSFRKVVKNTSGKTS
Turning to `CCCNc1cccc(-n2ncc3c(N/N=C/c4ccncc4)ncnc32)c1`, the inhibition was found to be 13.7%.
As to `COC(=O)Nc1nc2ccc(Oc3ccc(NC(=O)Nc4cc(C(F)(F)F)ccc4F)cc3)cc2s1`, the inhibition was 1.94%.
Turning to `N#Cc1ccc2c(-c3ccnc(NC4CC4)n3)c(-c3ccc(F)cc3)nn2c1`, the inhibition is 0.26%.
Regarding `Fc1cccc(COc2ccc(Nc3ncncc3C#Cc3ccccc3)cc2Cl)c1`, the inhibition came out at 1.47%.
`NS(=O)(=O)c1cccc(N/C=C2\C(=O)Nc3ccccc32)c1`: the inhibition stood at 3.96%.
In the case of `COc1ccccc1-c1cc(/C=C2\C(=O)Nc3ncc(Br)cc32)cc(Br)c1O`, the inhibition came out at 2.31%.
For `COC(=O)Nc1nc2cc(Oc3ccc(NC(=O)Nc4ccccc4)cc3)ccc2[nH]1`, the inhibition was found to be 6.47%.
Regarding `O=C(O[C@H]1CN[C@H](C#Cc2cc3ncnc(Nc4ccc5c(cnn5Cc5ccccc5)c4)c3s2)C1)N1CCOCC1`, the inhibition is -2.07%.
Consider `CCn1c(-c2nonc2N)nc2cncc(C(=O)NCCNC)c21`, for which the inhibition worked out at 91.6%.
As to `Cc1cc(O)cc(C)c1/C=C/c1cncc(C(=O)OC(C)(C)C)c1`, the inhibition is 2.78%.
As to `N#Cc1cccc(Nc2ncc(-c3ccccc3)o2)c1`, the inhibition worked out at 0.71%.
Regarding `CNC(=O)c1sc(-n2cnc3cc(OC)c(OC)cc32)cc1OCc1ccccc1C(F)(F)F`, the inhibition amounted to 0.26%.
Regarding `COc1ccc2ncn(-c3cc(O[C@H](C)c4ccccc4C(F)(F)F)c(C(N)=O)s3)c2c1`, the inhibition worked out at 0.18%.
For `COc1ccc(-c2nn3ncccc3c2-c2ccnc(Nc3ccc(F)c(F)c3)n2)cc1`, the inhibition amounted to 1.15%.
On to `Cc1cc(O)cc(C)c1/C=C/c1cncc(C(N)=O)c1`, for which the inhibition worked out at 3.29%.
The figure for `Fc1ccc(Nc2nccc(-c3c(-c4ccc(C(F)(F)F)cc4)nn4ncccc34)n2)cc1F` is 2.54%.
For the compound `c1ccc(-c2n[nH]cc2-c2ccnc(-c3ccc(OCCn4ccnc4)cc3)c2)nc1`, the inhibition was found to be 5.6%.
Take `COc1cc(N2CCN(C(C)C)CC2)ccc1Nc1nc(Nc2cccc(F)c2C(=O)O)c2cc[nH]c2n1`: the inhibition was 2.22%.
On to `CS(=O)(=O)Nc1ccc(-c2cc(-c3ccccc3)cc(C(N)=O)c2N)cc1`, for which the inhibition came to 1.71%.
Turning to `Nc1ncnc2occ(-c3ccc(NC(=O)Nc4cc(C(F)(F)F)ccc4F)cc3)c12`, the inhibition is 10.2% and 6.77%.
With `COc1cc2c(cc1Nc1nc(Nc3cccc(F)c3C(N)=O)c3cc[nH]c3n1)N(C(=O)CN1CCN(C(C)C)CC1)CC2` the figure was 0.34%.
With `CCS(=O)(=O)c1ccc(OC)c(Nc2ncc(-c3cccc(C(C)=O)c3)o2)c1` the figure was 2.14%; with `CC(C)c1ccc(-c2cc(-c3c[nH]nc3-c3ccccn3)ccn2)cc1`, 1.96%.
As to `O=C(O[C@H]1CN[C@H](C#Cc2cc3ncnc(Nc4ccc5c(ccn5Cc5cc(F)ccc5F)c4)c3s2)C1)N1CCOCC1`, the inhibition is 3.4%.
Turning to `CN(c1ccc(NC(=O)NCCN2CCOCC2)cc1)c1ccnc(Nc2ccc(CS(C)(=O)=O)cc2)n1`, the inhibition amounted to 8.01%.
The figure for `NS(=O)(=O)c1ccc(N/N=C2\C(=O)Nc3cccc(CCc4ccncc4)c32)cc1` is 1.51%; for `CNC(=O)c1cncc(/C=C/c2ccccc2C)c1` it is 1.27%; for `CN1CCC(C(=O)Nc2n[nH]c3nc(-c4ccc(O)cc4)c(Br)cc23)CC1` it is 2.13% and -0.83%.
For the compound `COc1c(C(N)=O)cc(-c2ccc(Cl)cc2)cc1-c1ccc(S(N)(=O)=O)cc1`, the inhibition came to 3.19%.
For `CN1CCN(Cc2ccc(-c3cc4ncnc(Nc5ccc(OCc6cccc(F)c6)c(Cl)c5)c4s3)o2)CC1`, the inhibition is 2% and 0.89%.
The figure for `NC(=O)c1ccc2c(-c3ccnc(NCCCO)n3)c(-c3ccc(F)cc3)nn2c1` is 1.92%.
